Source: PubChem BioAssay (National Center for Advancing Translational Sciences (NCATS))
In the library only some 8.5% were active in any assay of this set; here they are far more common.
NPSR antagonist: antagonists of human neuropeptide S receptor cAMP signaling; CHO-NPSR cells, cAMP TR-FRET, antagonist mode; Potency, µM (top dose mostly 38.3 µM), for inactives: at the top dose activity change, negative = inhibition, hits mostly inhibitors; 1% of 220,000 active; AID 1461; active means well fitted curve in the direction sought with a large enough effect; inconclusive means small, poorly fitted or top-dose-only effect, or another doubt; inactive means no such curve, though single readings can be large; an effect the other way counts as inactive or inconclusive; further: potency means the concentration at half of the fitted maximal effect; nearly all actives have a fitted effect of over 50% in size
JMJD2E inh: blocks human JMJD2E demethylase activity; JMJD2E catalytic domain, FDH-coupled NADH fluorescence (FDH is formaldehyde dehydrogenase); Potency, µM (series often up to 57.1 µM), for the others: at the top dose activity change, negative = inhibition, usual class: inhibitors; 1.6% of 230,000 active;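 further: potency means the concentration at half of the fitted maximal effect; 0% = wells with enzyme and -100% = buffer wells without enzyme; nearly all actives have a fitted effect of over 50% in size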
Target sequence (B2RXH2 1-337 limits assumed): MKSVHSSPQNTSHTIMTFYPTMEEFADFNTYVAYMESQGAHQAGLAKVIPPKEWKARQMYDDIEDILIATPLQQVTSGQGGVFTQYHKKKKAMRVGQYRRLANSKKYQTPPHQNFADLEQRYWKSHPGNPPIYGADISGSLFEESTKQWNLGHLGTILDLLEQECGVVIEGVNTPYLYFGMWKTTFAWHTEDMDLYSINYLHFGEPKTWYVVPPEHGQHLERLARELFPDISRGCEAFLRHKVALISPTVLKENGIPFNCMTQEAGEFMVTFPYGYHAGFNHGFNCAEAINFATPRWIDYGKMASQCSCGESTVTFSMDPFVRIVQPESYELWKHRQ
Coupling enz: inhibits coupling enzyme system, counter-screen for aldolase hits | coupling enzyme system counterscreen, AmpLite Red fluorescence | activity change, negative = inhibition, % at 58.2 µM, hits read low | 0.67% of 290,000 active; in the data active means activity change below about -30%
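Fluorescence at 525 nm excitation and 598 nm emission measured inhibition of the coupled detection system without aldolase. Compounds (at 57.5 uM final) were preincubated 10 min at room temperature with coupling enzyme reagent before a 20 min substrate/AmpLite Red step.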
RGS12 GoLoco inh: inhibitors of human Gai1-RGS12 GoLoco interaction (red fluorophore) | Potency, µM (top dose mostly 61.6 µM), inactives show top-dose activity, negative = inhibition, hits mostly inhibitors | 0.44% of 230,000 active | Gai1:RGS12 GoLoco peptide FP, rhodamine, 10 min; active means well fitted inhibition curve with a large enough effect, not every such curve was filed as active; inactive means no such curve, though single readings can be large or run the other way; further: potency means the concentration at half of the fitted maximal effect; nearly all actives have a fitted effect of over 30% in size
Target sequence (P63096 whole entry, looked up): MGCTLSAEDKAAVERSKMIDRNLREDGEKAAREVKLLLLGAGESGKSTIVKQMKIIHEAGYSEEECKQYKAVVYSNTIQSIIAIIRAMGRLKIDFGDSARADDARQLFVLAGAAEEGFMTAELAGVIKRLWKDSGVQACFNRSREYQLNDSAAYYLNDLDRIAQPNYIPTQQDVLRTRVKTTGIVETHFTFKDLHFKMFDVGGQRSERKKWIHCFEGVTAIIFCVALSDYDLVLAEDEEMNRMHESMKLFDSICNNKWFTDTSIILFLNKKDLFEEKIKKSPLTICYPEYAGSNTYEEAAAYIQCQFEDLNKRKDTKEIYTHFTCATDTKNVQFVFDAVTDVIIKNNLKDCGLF
ALDH1A1 block: blocks purified human ALDH1A1 activity. P00352. Purified ALDH1A1, NADH fluorescence, propionaldehyde substrate. Potency, µM (top dose mostly 75.3 µM), for inactives: at the highest dose activity, negative = inhibition, actives largely listed as inhibitors. 7.3% of 220,000 active. AID 1030;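 further: potency means the concentration at half of the fitted maximal effect; plate controls were no enzyme wells and a reference inhibitor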
Sfp inh: blocks B. subtilis Sfp PPTase activity; 3.5% of 310,000 active; Biochemical Sfp PPTase activity, qHTS; Potency, µM, without a hit: largest response in the series, negative = inhibition, hits mostly inhibitors; AID 1490; active means well fitted curve in the direction sought with a large enough effect; inconclusive means small, poorly fitted or top-dose-only effect, or another doubt; inactive means no such curve, though single readings can be large; an effect the other way counts as inactive or inconclusive;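 further: the enzyme is Sfp with the accession as filed and its product quenches rhodamine fluorescence; potency means the concentration at half of the fitted maximal effect; 0% = enzyme reaction without inhibitor and -100% = no enzyme wells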
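Fluorescence-quenching assay with 15 nM Sfp, 5 uM rhodamine-CoA and 12.5 uM BHQ-2-labelled ybbR peptide in pH 7.6 Hepes/MgCl2 buffer. Enzyme was pre-incubated with compound for 15 min at room temperature. Rate was taken from the 30-min fluorescence change (525/598 nm).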
* hit, by the source's call; [ ] = dose if it differs, or a comment. Unless noted, the call rests on the fitted dose curve; in most records, active means well fitted inhibition curve with a large enough effect (not every such curve was filed as active); inconclusive means small, poorly fitted or top-dose-only effect, or another doubt; inactive means no such curve, though single readings can be large or run the other way. Unless noted, on the % scale 0 is the no-effect control and ±100 the full control effect.

COc1ccccc1NC(=O)Cc1noc(CSc2nnc(C)n2C)n1 was read as NPSR antagonist 0.7%, JMJD2E inh 13.8%, Coupling enz 0.9, RGS12 GoLoco inh 12.4%, ALDH1A1 block -5.3% and Sfp inh 18.0%.
O=C(COc1ccccc1)N1CCN(C(=O)c2cccc(F)c2)CC1 was read as NPSR antagonist -6.5%[46.1 µM], JMJD2E inh 8.9%, Coupling enz -2.4, RGS12 GoLoco inh -1.8%, ALDH1A1 block -10.5% and Sfp inh 13.2%.
`CC1CCN(CCCn2c(=S)[nH]c3c(sc4ccc([N+](=O)[O-])cc43)c2=O)CC1` gave NPSR antagonist 10.3%, JMJD2E inh -15.5%, Coupling enz -2.1, RGS12 GoLoco inh -11.8%, ALDH1A1 block -14.7% and Sfp inh 56.2µM*.
`CS(=O)(=O)c1cccc(S(=O)(=O)N2CCCCCC2)c1` gave Coupling enz -0.9 and Sfp inh 9.9%.
O=S(=O)(c1ccc2ccccc2c1)N1CCN(C2Cc3ccccc3C2)CC1 was read as NPSR antagonist -3.9%, JMJD2E inh inconclusive, Coupling enz 1.3, RGS12 GoLoco inh -4.5%, ALDH1A1 block 28.2µM* and Sfp inh -27.2%.
For O=[N+]([O-])c1ccc(-c2nnc3n2CCCCC3)cc1 the results were Coupling enz 1.0 and Sfp inh 3.8%.
`O=C(O)c1cccc(S(=O)(=O)Nc2ccc3[nH]c(=O)[nH]c3c2)c1` gave NPSR antagonist 1.6%, JMJD2E inh -23.5%, Coupling enz -24.5, RGS12 GoLoco inh 2.3% and Sfp inh 6.4%.
Screening CC(=O)Nc1ccc(N=Nc2c(C)[nH]n(C(N)=S)c2=O)cc1 returned NPSR antagonist -41.5%, JMJD2E inh -3.8%, Coupling enz -0.2, RGS12 GoLoco inh 4.6%, ALDH1A1 block inconclusive and Sfp inh 39.8µM*.
CS(=O)(=O)Nc1ccc(C(=O)NCc2ccco2)cc1 was read as NPSR antagonist -10.1%[46.1 µM], JMJD2E inh -2.8%, Coupling enz 0.6, RGS12 GoLoco inh -5.3%, ALDH1A1 block 9.1% and Sfp inh -1.8%.
`CCOC(=O)C1(CCOc2ccccc2)CCN(Cc2cnc(C)s2)CC1` gave NPSR antagonist 17.4%, JMJD2E inh -8.1%, Coupling enz 2.7, RGS12 GoLoco inh -9.0%, ALDH1A1 block 15.8µM* and Sfp inh inconclusive.
`COc1cc(C(=O)Nc2ccc(S(=O)(=O)NC(C)(C)C)cc2)cc(OC)c1OC` gave NPSR antagonist 8.0%[46.1 µM], JMJD2E inh 0.7%, Coupling enz 0.7, RGS12 GoLoco inh -5.3%, ALDH1A1 block 7.6% and Sfp inh 19.4%.
For CCN(CC)S(=O)(=O)c1ccc(NC(=O)c2cc(C(=O)OC)cc([N+](=O)[O-])c2)cc1 the results were NPSR antagonist -11.5%[46.1 µM], JMJD2E inh -4.6%, Coupling enz -5.4, ALDH1A1 block inconclusive and Sfp inh 6.8%.
`CCN(CC)S(=O)(=O)c1ccc(N/N=C/c2cc(OC)ccc2O)nc1` gave NPSR antagonist -27.0%, JMJD2E inh 12.6µM*, Coupling enz -0.2, RGS12 GoLoco inh 35.4%, ALDH1A1 block 3.8% and Sfp inh 12.6%.
Screening COc1cccc(OCCOc2ccc(/C=C3/SC(=S)NC3=O)cc2)c1 returned Coupling enz 5.1 and Sfp inh 50.1µM*.
Screening O=C(NCCN1CCc2ccccc2C1)C1CCN(S(=O)(=O)N2CCCCC2)CC1 returned NPSR antagonist 19.4%[46.1 µM], JMJD2E inh -6.7%, Coupling enz 0.4, RGS12 GoLoco inh -4.3%, ALDH1A1 block 17.8µM* and Sfp inh inconclusive.
For COc1ccccc1N1CCN(C/C(O)=C(\C#N)c2nc(-c3ccccc3)cs2)CC1 the results were NPSR antagonist 5.6%[46.1 µM], JMJD2E inh inconclusive, Coupling enz -2.6, RGS12 GoLoco inh 88.6%, ALDH1A1 block 11.2µM* and Sfp inh -3.7%.
`Cc1cccc(N2CCN(C3=NC(=O)C(=C4CCCCC4)S3)CC2)c1` gave NPSR antagonist -12.4%[7.67 µM], JMJD2E inh -4.2%, Coupling enz -0.4, RGS12 GoLoco inh 0.8%, ALDH1A1 block 6.31µM* and Sfp inh -0.2%.
COc1ccccc1CNC(=O)c1cn(C)c2ccc(S(=O)(=O)N3CCCC3)cc2c1=O was read as NPSR antagonist -24.0%, JMJD2E inh 10.4%, Coupling enz -2.8, RGS12 GoLoco inh -8.2%, ALDH1A1 block inconclusive and Sfp inh 17.0%.
Screening COc1ccc(C2=NN(C(=O)COc3ncnc4ccccc34)C(c3ccco3)C2)cc1 (configuration not stated) returned NPSR antagonist -22.5%, JMJD2E inh inconclusive, Coupling enz 3.0, RGS12 GoLoco inh 2.1%, ALDH1A1 block inconclusive and Sfp inh -17.3%.
`CSc1ccc(S(=O)(=O)N2CCC(C(=O)Nc3ccccc3C(F)(F)F)CC2)cc1` gave Coupling enz -0.3 and Sfp inh 6.1%.
COc1cc(S(=O)(=O)Nc2c(C)cc(C)cc2C)ccc1Cl was read as NPSR antagonist -19.4%[46.1 µM], JMJD2E inh 13.1%, Coupling enz 0.3, RGS12 GoLoco inh 11.5%, ALDH1A1 block -2.2% and Sfp inh 56.2µM*.
`COc1cc(C2NC(=S)NC(C)=C2C(=O)Nc2cc(C)cc(C)c2)ccc1O` (configuration not stated) gave NPSR antagonist 8.5%, JMJD2E inh -2.3%, Coupling enz 4.9, RGS12 GoLoco inh 1.0% and Sfp inh 11.2%.
Screening COc1ccc(NS(=O)(=O)c2ccc(OCC(=O)N3CCOCC3)cc2)cc1 returned NPSR antagonist -2.8%[46.1 µM], JMJD2E inh 2.8%, Coupling enz 3.6, RGS12 GoLoco inh 13.9%, ALDH1A1 block -3.6% and Sfp inh 6.8%.
Screening O=Cc1ccc(O)c2ncccc12 returned NPSR antagonist inconclusive, JMJD2E inh 3.16µM*, Coupling enz -3.4, RGS12 GoLoco inh 3.3% and Sfp inh 24.7%.
For CCOC(=O)c1c(NC(=O)c2ccccc2Br)sc2c1CCc1ccccc1-2 the results were NPSR antagonist inconclusive, JMJD2E inh inconclusive, Coupling enz 0.3, RGS12 GoLoco inh -15.1%, ALDH1A1 block inconclusive and Sfp inh 39.8µM*.
For COCCn1c(C)cc(/C=C2/NC(=O)N(c3cccc(Cl)c3)C2=O)c1C the results were NPSR antagonist -25.0%, JMJD2E inh inconclusive, Coupling enz -2.9, RGS12 GoLoco inh 16.3%, ALDH1A1 block inconclusive and Sfp inh 10.6%.
For CC1(C)CC(=O)C(C=NCCN2CCNC2=O)=C(O)C1 the results were NPSR antagonist 11.1%, JMJD2E inh 4.0%, Coupling enz 5.5, RGS12 GoLoco inh 7.0%, ALDH1A1 block 20µM* and Sfp inh 31.7%.
`CCOC(=O)c1cc(-c2ccc(N3CCOCC3)cc2)nn1-c1ccccc1` gave NPSR antagonist -29.7%, JMJD2E inh 3.9%, Coupling enz -9.7, RGS12 GoLoco inh 7.6%, ALDH1A1 block -0.3% and Sfp inh -10.4%.
COC(/C(=N/O)c1ccc(Cl)cc1)c1ccccc1 (configuration not stated) was read as Coupling enz -1.4 and Sfp inh 4.8%.
`O=C(/C=C/c1cccc(Cl)c1)NCCc1ccccc1` gave NPSR antagonist -5.2%[46.1 µM], JMJD2E inh -1.8%, Coupling enz 6.0, RGS12 GoLoco inh 5.0%, ALDH1A1 block inconclusive and Sfp inh 20µM*.
